# Data taken from PubChem BioAssay (NCI).
# The panel holds about 83,000 compounds, 20% with a hit somewhere; the sample as a whole holds those more often.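 Results are percent growth after 48 hours of single-concentration exposure. 100 means growth as in untreated cells, lower positive values show inhibition; negative values down to -100 show cell death.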 Values without a mark were called inactive. Calls of active or inactive are those of the source. How the source made its calls: active means growth percent below 10; inactive means the rest.
# What was measured:
# Test in all cases: NCI-60 one-dose screen, 48 h (100 = growth as untreated, 0 = no growth, -100 = all killed)
# Conditions in all cases: 10 µM
# [1] = test system: HCT-15 colon
# [2] = test system: HT29 colon
# [3] = test system: SNB-75 CNS
# [4] = test system: SNB-19 CNS
# [5] = test system: U251 CNS
# [6] = test system: PC-3 prostate
# [7] = test system: SK-MEL-5 melanoma
# [8] = test system: UACC-62 melanoma
# [9] = test system: LOX IMVI melanoma
# [10] = test system: SK-MEL-28 melanoma
Structure (SMILES),growth [1],growth [2],growth [3],growth [4],growth [5],growth [6],growth [7],growth [8],growth [9],growth [10]
COc1ccc(C(=O)Nc2ccc(-c3ccc4c(c3)NC(=O)/C4=C\c3ccc[nH]3)cc2)cc1,15.2%,15.6%,-11% (active),60.8%,32.8%,27.5%,49.1%,78.1%,5.2% (active),88.8%
O=C(Nc1nc2ccccc2s1)c1ccc(Br)cc1,85.8%,87.3%,107%,98.8%,107%,82.1%,70.5%,73.3%,82.9%,90.7%
CN1CCN(c2ccc(Nc3nc(NCCCNC(=O)c4ccc(F)cc4)c4sccc4n3)cc2)CC1,2.85% (active),11.2%,108%,86%,19.7%,50.9%,60.8%,63.7%,13.4%,-45.3% (active)
CN(C(=O)c1ccc(C(F)(F)F)cc1C(F)(F)F)c1sc2c(c1C#N)CCC(=O)C2,10.4%,106%,105%,88.7%,-11.7% (active),0.435% (active),25.9%,55.7%,29.2%,106%
Cc1ccc([N+](=O)[O-])c(C(=O)Nc2ccc(-c3ccc4c(c3)NC(=O)/C4=C\c3ccc[nH]3)cc2)c1,-17.3% (active),46.5%,42.7%,30.6%,6.92% (active),21.3%,101%,39.5%,21.9%,94.8%
O=C(CSc1nnc(-c2c[nH]c3ccccc23)n1-c1ccccc1)Nc1ccc(C(=O)/C=C/c2ccccc2Cl)cc1,67%,91.6%,80.3%,84.8%,65.7%,61.2%,89.8%,72.1%,56.6%,96.3%
COc1ccc(-c2cc(C(=O)N=Nc3c(O)[nH]c4ccccc34)c3ccccc3n2)cc1,-83.1% (active),-15.1% (active),53.7%,-38.8% (active),-67.6% (active),2.92% (active),47.3%,39.5%,-73.6% (active),-41% (active)
O=C(NO)c1ccc(-c2nc3ccc4[nH]ncc4c3c3c2CCCC3)cc1,-11% (active),6.1% (active),-77.1% (active),-19.4% (active),-39.1% (active),15.8%,-88.9% (active),-65.8% (active),-90.6% (active),-55% (active)
CNC(=O)c1cccc(N2CCc3c2ccc(NC(=O)Nc2ccc(N4CCN(C)CC4)c(C(F)(F)F)c2)c3F)c1,-89.8% (active),-88.3% (active),7.71% (active),-84.7% (active),-92.1% (active),-51.8% (active),-100% (active),88.9%,-100% (active),-93.5% (active)
O=C(c1ccc(O)cc1)C1[C@H](c2ccccc2Br)[C@@H](c2ccccc2)NC12C(=O)Nc1ccc(Cl)cc12 (stereo not given in full),12.3%,-30.4% (active),2.75% (active),17.2%,-31.9% (active),2.91% (active),-33% (active),6.97% (active),-100% (active),29.2%
Cc1ccc(-c2cc(C(=O)N=Nc3c(O)[nH]c4ccc(Br)cc34)c3ccccc3n2)cc1,8.77% (active),42.1%,102%,61.1%,21.7%,52.9%,96.7%,60.6%,25.3%,84.4%
CCCSc1nc(NC2CC2)c(C#N)c(-c2ccc(OC)cc2)n1,95.4%,90.1%,103%,70.3%,87.4%,95.3%,98.2%,83.7%,93.9%,118%
COc1ccc(-c2cc(C(=O)N=Nc3c(O)[nH]c4ccc(F)cc34)c3ccccc3n2)cc1,21.5%,61.9%,84.6%,44.1%,7.34% (active),76.6%,72.4%,81.4%,24.1%,81.1%
O=C(O)CCCCCCCCCCN1C(=O)/C(=C/c2cnc(-c3ccccc3)s2)SC1=S,80.7%,126%,124%,100%,59.5%,95%,93.1%,76.4%,32.1%,97.4%
O=C(c1ccc(O)cc1)C1[C@H](c2ccc(Br)cc2)[C@@H](c2ccccc2)NC12C(=O)Nc1ccccc12 (stereo not given in full),24.6%,-9.34% (active),46.5%,47.8%,22%,32.1%,30.1%,50.9%,-96.9% (active),78.5%
COc1ccc(C(=O)/C=C/c2ccc(Cl)c(C(F)(F)F)c2)cc1S(N)(=O)=O,-99.9% (active),-76.9% (active),-33.7% (active),-100% (active),-68.7% (active),-48.2% (active),-89.4% (active),-98.7% (active),-91.4% (active),-100% (active)
CN1CCc2c(sc3ncnc(N/N=C/c4cn(-c5ccccc5)nc4-c4ccc(Cl)cc4)c23)C1,7.13% (active),5.95% (active),74.1%,34.3%,18.2%,55.2%,30.7%,9.22% (active),-65.7% (active),45%
COC[C@@H](CC(C)C)N=C1N/C(=C\c2ccc3ncsc3c2)C(=O)N1C,2.01% (active),6.85% (active),27.5%,14.6%,15.4%,23.6%,-57.3% (active),-64.9% (active),-51.2% (active),-1.69% (active)
CCNCCCn1c2c(c3cc(OC)c(OC)cc3c1=O)C(=O)c1cc3c(nc1-2)OCO3,-83% (active),26.1%,56.5%,24.9%,21.7%,43.7%,22.5%,-15.3% (active),-97.9% (active),71%
CC(=O)Nc1ccc(-n2cnc3cc(-c4ccc(O)cc4)ccc32)cc1C,49.2%,61.6%,58.4%,58.4%,47.7%,58.5%,46.4%,42.9%,53.3%,51.8%
N#Cc1ccc(-c2nn(-c3ccc(C(=O)O)cc3)cc2CNc2cc(Cl)cc(C(F)(F)F)c2)cc1,7.93% (active),18.8%,31%,20.9%,18.5%,14.1%,-64.1% (active),-48.8% (active),-24% (active),12.2%
O=C(CNc1nc(-c2ccccc2)cs1)Nc1ccccc1,-70.6% (active),-53.9% (active),29.2%,-68.4% (active),-85.2% (active),12.3%,-99.5% (active),-90.1% (active),-90.1% (active),-60.1% (active)
Cc1noc2c(Cc3ccccc3)nn(CC(=O)N/N=C/c3ccc(Cl)cc3)c(=O)c12,86.3%,65.8%,-3.5% (active),71.3%,21.6%,76.4%,85.5%,92.9%,48.7%,104%
Cc1ccc(-c2cc(-c3cc4ccccc4nc3Cl)[nH]c(=S)n2)cc1,30.2%,43.3%,66.2%,71.1%,71.8%,53.1%,-11% (active),21.5%,53.6%,47.4%
Cc1ccc(-c2nc(Nc3ccccc3C(=O)O)c3ccccc3n2)cc1,4.66% (active),17.8%,15.7%,8.82% (active),18.4%,15.7%,-24.8% (active),11%,8.57% (active),28.8%
N#Cc1c(NC(=O)c2ccc(C(O)(C(F)(F)F)C(F)(F)F)cc2)sc2c1CCC(=O)C2,-68.7% (active),-34.5% (active),16.9%,-15.9% (active),-91.1% (active),-44.8% (active),-99.1% (active),-88.3% (active),-96.4% (active),-87.1% (active)
CCN(CC)CCOc1ccc(C(=C(C)c2ccccc2)c2ccc(OCCN(CC)CC)cc2)cc1,-31.2% (active),-57.6% (active),6.51% (active),9.06% (active),-21.8% (active),22.7%,-100% (active),-86.5% (active),-98.8% (active),-96.5% (active)
